Some test systems named below: HCT-15 colon; HT29 colon; SNB-75 CNS; SNB-19 CNS; U251 CNS; PC-3 prostate; SK-MEL-5 melanoma; UACC-62 melanoma; LOX IMVI melanoma; SK-MEL-28 melanoma; SK-MEL-2 melanoma; EKVX NSCLC; SN12C renal; UO-31 renal; TK-10 renal; ACHN renal; CAKI-1 renal; A498 renal; MOLT-4 leukemia; CCRF-CEM leukemia.
Experiment in all cases: NCI-60 one-dose screen, 48 h (100 = growth as untreated, 0 = no growth, -100 = all killed)
Settings in all cases: 10 µM unless noted

SMILES strings stand for the structures. “And” between values parts separate entries of the source, which are not always exact repeats. Equal entries are not always repeated. This is part of a sample that, as a whole, favours compounds with a hit. Of some 83,000 tested, about 20% had one in any assay.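 Cells were grown in 96-well plates and exposed to the test compound at a single concentration for 48 hours; results are reported as percent growth, with values below 10 considered active.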 The source made the active and inactive calls.

Consider `CN(C)C1CCN(C(=O)c2ccc(NC(=O)Nc3ccc(-c4nc(N5CCOCC5)c5cccn5n4)cc3)cc2)CC1`, for which the growth was 40.5% (inactive) in the experiment on HCT-15 colon; 6.06% (active) in the experiment with HT29 colon; -40.5% (active) with SNB-75 CNS; 3% (active) in the experiment with SNB-19 CNS; 5.17% (active) in the experiment with U251 CNS; 3.69% (active) in the experiment with PC-3 prostate. Moreover, the growth was -63.6% (active) with SK-MEL-5 melanoma; -43.5% (active) in the experiment with UACC-62 melanoma; -2.24% (active) in the experiment on LOX IMVI melanoma; -22.4% (active) in the experiment with SK-MEL-28 melanoma; -7.66% (active) in the experiment on SK-MEL-2 melanoma; -15% (active) in the experiment on EKVX NSCLC. The growth was 4.15% (active) with SN12C renal; 8.27% (active) in the experiment with UO-31 renal; -20.9% (active) with TK-10 renal; 2.19% (active) in the experiment with ACHN renal; 69.6% (inactive) in the experiment with CAKI-1 renal; -54.9% (active) in the experiment with A498 renal. Besides, in the experiment with MOLT-4 leukemia, the growth is 0.188% (active).
Regarding `O=C1/C(=C/c2cn(-c3ccccc3)nc2-c2ccccc2)SC(=S)N1c1ccccc1`, the growth with HCT-15 colon is 101% (inactive); in the experiment on HT29 colon, 108% (inactive); with SNB-75 CNS, 97.2% (inactive); in the experiment on SNB-19 CNS it was 93.4% (inactive); with U251 CNS, 103% (inactive); in the experiment with PC-3 prostate, 77.9% (inactive). Further, the growth was 98.9% (inactive) in the experiment with SK-MEL-5 melanoma; 87.5% (inactive) in the experiment on UACC-62 melanoma; 86.8% (inactive) with LOX IMVI melanoma; 97.4% (inactive) in the experiment with SK-MEL-28 melanoma; 110% (inactive) in the experiment on SK-MEL-2 melanoma; 99% (inactive) in the experiment with EKVX NSCLC. Further, the growth is 90.7% (inactive) with SN12C renal; 82.3% (inactive) with UO-31 renal; 106% (inactive) in the experiment on TK-10 renal; 95.5% (inactive) in the experiment on ACHN renal; 87.2% (inactive) in the experiment on CAKI-1 renal; 91.1% (inactive) with A498 renal. For the same compound, in the experiment on MOLT-4 leukemia, the growth was 109% (inactive).
Consider `O=C(O)c1ccccc1Cc1ccc(F)c2ccccc12`, for which the growth with HCT-15 colon was 108% (inactive) and 99.4% (inactive); in the experiment on HT29 colon, 116% (inactive) and 107% (inactive); in the experiment on SNB-75 CNS it was 93.6% (inactive) and 77.4% (inactive); with SNB-19 CNS, 101% (inactive) and 104% (inactive); in the experiment with U251 CNS, 115% (inactive) and 104% (inactive); with PC-3 prostate it was 120% (inactive) and 90.7% (inactive). Further, the growth in the experiment with SK-MEL-5 melanoma was 96.2% (inactive) and 102% (inactive); with UACC-62 melanoma, 101% (inactive) and 106% (inactive); in the experiment on LOX IMVI melanoma it was 100% (inactive) and 98.9% (inactive); in the experiment on SK-MEL-28 melanoma, 105% (inactive); in the experiment with SK-MEL-2 melanoma, 101% (inactive) and 119% (inactive); with EKVX NSCLC it was 107% (inactive). Besides, the growth with SN12C renal was 107% (inactive) and 97.9% (inactive); in the experiment with TK-10 renal it was 107% (inactive) and 109% (inactive); in the experiment on ACHN renal it was 99.3% (inactive) and 102% (inactive); in the experiment with CAKI-1 renal, 94.9% (inactive) and 100% (inactive); in the experiment on A498 renal, 99.3% (inactive) and 97.4% (inactive); with CCRF-CEM leukemia, 98.8% (inactive) and 96.3% (inactive). The growth in the experiment on MOLT-4 leukemia was 93.7% (inactive) and 107% (inactive).
Consider `N#C/C(=C\c1ccccc1Cl)c1cc2ccccc2[nH]1`, for which the growth in the experiment on HCT-15 colon was 81.4% (inactive); in the experiment on HT29 colon, 97.7% (inactive); in the experiment with SNB-75 CNS, 83% (inactive); in the experiment on SNB-19 CNS, 93.1% (inactive); in the experiment with U251 CNS, 85.8% (inactive); in the experiment with PC-3 prostate, 80.5% (inactive). For the same compound, the growth in the experiment on SK-MEL-5 melanoma is 85.9% (inactive); with UACC-62 melanoma, 76.5% (inactive); in the experiment with LOX IMVI melanoma, 92.4% (inactive); in the experiment on SK-MEL-28 melanoma it was 99% (inactive); with SK-MEL-2 melanoma it was 114% (inactive); with EKVX NSCLC it was 77.1% (inactive). Also, the growth in the experiment with SN12C renal is 92.4% (inactive); in the experiment on TK-10 renal it was 130% (inactive); in the experiment with ACHN renal, 84.7% (inactive); in the experiment on CAKI-1 renal it was 73.1% (inactive); in the experiment with A498 renal, 98.6% (inactive); in the experiment with CCRF-CEM leukemia, -4.12% (active). Moreover, the growth in the experiment with MOLT-4 leukemia is 77.1% (inactive).
In the case of `O=C(Nc1ccc(Cl)c(Cl)c1)Nc1ccc(Cl)c(Cl)c1`, the growth with HCT-15 colon is -16.7% (active) and 18.2% (inactive); in the experiment on HT29 colon, -82.6% (active) and 7.52% (active); in the experiment with SNB-75 CNS, -94.2% (active) and 38.3% (inactive); with SNB-19 CNS it was -62% (active) and 26.5% (inactive); in the experiment with U251 CNS, -84.3% (active) and 13.3% (inactive); in the experiment with PC-3 prostate it was -80.2% (active) and 11.1% (inactive). Further, the growth was -97.2% (active) and 34.6% (inactive) in the experiment on SK-MEL-5 melanoma; -89.2% (active) and 12.2% (inactive) in the experiment with UACC-62 melanoma; -89.4% (active) and 9.39% (active) in the experiment with LOX IMVI melanoma; -78.8% (active) and 34.9% (inactive) with SK-MEL-28 melanoma; -78.9% (active) and 45.5% (inactive) with SK-MEL-2 melanoma; 23.1% (inactive) in the experiment on EKVX NSCLC. Further, the growth with SN12C renal is -83.4% (active) and 14.8% (inactive); in the experiment on TK-10 renal it was -96.9% (active) and 35.3% (inactive); in the experiment with ACHN renal, -85.8% (active) and 7.07% (active); with CAKI-1 renal, -90.8% (active) and -2.12% (active); with A498 renal it was -90.1% (active) and -0.946% (active); in the experiment with CCRF-CEM leukemia, -14% (active) and 21.4% (inactive). The growth in the experiment on MOLT-4 leukemia is -28.5% (active) and 20.8% (inactive).
`O=C1/C(=C/c2ccc(F)c(F)c2)CN(C(=O)C(Cl)Cl)C/C1=C\c1ccc(F)c(F)c1`: the growth in the experiment on HCT-15 colon is -74.9% (active); in the experiment on HT29 colon it was -26.6% (active); with SNB-75 CNS, -84.7% (active); in the experiment with SNB-19 CNS it was -93.1% (active); in the experiment with U251 CNS, -99.3% (active); in the experiment on PC-3 prostate, -85.2% (active). Further, the growth is -95.3% (active) in the experiment on SK-MEL-5 melanoma; -85.2% (active) in the experiment with UACC-62 melanoma; -90.1% (active) in the experiment with LOX IMVI melanoma; -92.6% (active) in the experiment on SK-MEL-28 melanoma; -53.4% (active) in the experiment with SK-MEL-2 melanoma; -93.7% (active) in the experiment with EKVX NSCLC. For the same compound, the growth in the experiment with SN12C renal is -75.3% (active); in the experiment on TK-10 renal, -94.6% (active); in the experiment with ACHN renal, -100% (active); in the experiment on CAKI-1 renal, -92.1% (active); with A498 renal, -96.8% (active); with CCRF-CEM leukemia it was -3.13% (active). Besides, in the experiment on MOLT-4 leukemia, the growth was -21% (active).
With `Cn1cc2c(=O)nc3c(-c4nc5ccccc5[nH]4)n[nH]n3c2n1`, the growth in the experiment on HCT-15 colon was 80.1% (inactive); in the experiment with HT29 colon it was 89.7% (inactive); with SNB-75 CNS it was 93.4% (inactive); with SNB-19 CNS, 95.8% (inactive); in the experiment with U251 CNS, 89.6% (inactive); with PC-3 prostate, 67.1% (inactive). The growth in the experiment with SK-MEL-5 melanoma is 53.1% (inactive); in the experiment on UACC-62 melanoma it was 70.6% (inactive); in the experiment with LOX IMVI melanoma it was 72.5% (inactive); in the experiment with SK-MEL-28 melanoma it was 82.5% (inactive); with SK-MEL-2 melanoma, 30.4% (inactive); in the experiment on EKVX NSCLC it was 95.6% (inactive). In addition, the growth in the experiment on SN12C renal was 77.9% (inactive); with TK-10 renal it was 120% (inactive); in the experiment with ACHN renal it was 98.1% (inactive); in the experiment with CAKI-1 renal it was 86.8% (inactive); in the experiment with A498 renal it was 58.7% (inactive); with CCRF-CEM leukemia, 6.27% (active). Moreover, in the experiment with MOLT-4 leukemia, the growth was 47.8% (inactive).

For the origin of these results see PubChem BioAssay (NCI).
